# Source: PubChem (Broad Institute)
# IDE exosite FP = insulin-degrading enzyme (human) exo-site inhibition. P14735. purified IDE, FL-6b probe fluorescence polarization; active compounds read low. z-score at 20 µM. 17,000 compounds, 6.3% hits. AID 1259349;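 active = z-score of -3 or lower, meaning strong loss of probe binding signal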;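 note: His-tagged human IDE residues 42-1019 made in E. coli with 30 nM FL-6b probe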
# Target sequence (P14735 42-1019 limits assumed): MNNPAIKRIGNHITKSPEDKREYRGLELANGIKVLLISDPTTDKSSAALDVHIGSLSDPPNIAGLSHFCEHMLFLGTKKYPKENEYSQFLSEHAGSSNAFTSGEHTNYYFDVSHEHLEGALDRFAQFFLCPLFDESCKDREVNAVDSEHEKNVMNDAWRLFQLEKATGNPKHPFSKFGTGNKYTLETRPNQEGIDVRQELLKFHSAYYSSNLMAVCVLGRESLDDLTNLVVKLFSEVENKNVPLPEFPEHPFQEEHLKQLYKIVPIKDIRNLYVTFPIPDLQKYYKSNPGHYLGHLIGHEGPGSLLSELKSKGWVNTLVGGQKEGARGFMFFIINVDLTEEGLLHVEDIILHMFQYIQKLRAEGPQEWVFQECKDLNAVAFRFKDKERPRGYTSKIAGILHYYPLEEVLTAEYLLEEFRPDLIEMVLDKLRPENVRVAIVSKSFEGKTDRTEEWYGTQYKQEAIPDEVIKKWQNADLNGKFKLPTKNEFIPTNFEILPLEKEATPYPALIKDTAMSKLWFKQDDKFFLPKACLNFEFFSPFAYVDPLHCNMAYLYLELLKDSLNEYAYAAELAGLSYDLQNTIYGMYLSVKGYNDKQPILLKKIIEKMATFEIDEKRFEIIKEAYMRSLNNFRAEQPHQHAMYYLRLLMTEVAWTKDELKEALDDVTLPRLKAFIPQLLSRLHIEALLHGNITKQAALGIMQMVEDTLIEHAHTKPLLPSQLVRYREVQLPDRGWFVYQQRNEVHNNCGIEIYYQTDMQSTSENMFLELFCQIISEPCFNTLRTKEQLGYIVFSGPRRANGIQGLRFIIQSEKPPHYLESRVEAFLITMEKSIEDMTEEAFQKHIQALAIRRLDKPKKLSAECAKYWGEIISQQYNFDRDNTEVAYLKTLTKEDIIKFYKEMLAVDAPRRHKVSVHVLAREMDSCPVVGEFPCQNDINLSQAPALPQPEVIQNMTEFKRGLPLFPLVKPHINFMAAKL
# Starred values were filed as active, the others as inactive. The full list was thinned out, with hits kept by preference.
SMILES,IDE exosite FP
O=C([C@H]1[C@H](CO)[C@H]2Cn3c(ccc(C4=CCCC4)c3=O)[C@@H]1N2C(=O)c1cccnc1)N1CCOCC1,0.561
O=C(C1CCOCC1)N1CC(=O)N2[C@H](CO)[C@@H](c3ccc(C#Cc4cccc(F)c4)cc3)[C@@H]2C1,-10.3*
COc1ccccc1NC(=O)N1[C@H](CO)[C@H](c2ccccc2)[C@@H]1C#N,-2.05
N#C[C@H]1N[C@H](CO)[C@@H]1c1ccc(C2=CCCCC2)cc1,4.35
Cc1ccccc1-c1ccc([C@H]2[C@@H](CO)N3CCCCN(CC4CC4)C[C@@H]23)cc1,-3.48*
OC[C@@H]1[C@H](c2ccc(-c3ccccc3F)cc2)[C@H]2CN(Cc3cncnc3)CCCCN12,-1.71
O=C(c1ccccn1)N1C[C@H]2[C@@H](c3ccccc31)[C@H](CO)N2C(=O)Nc1ccccc1Cl,1.74
COc1cccc(-c2ccc(C3[C@@H]4CN(Cc5cccc(F)c5)C[C@H]3N4)cc2)c1 (stereo partly specified),-1.13
O=S(=O)(Cc1ccccc1)N1CCCCN2[C@H](CO)[C@@H](c3ccc(-c4cccnc4)cc3)[C@@H]2C1,-0.709
O=C(NC[C@H]1N[C@H](CO)[C@@H]1c1ccc(-c2ccccc2F)cc1)c1ccccc1,-9.99*
CC(C)(O)C#Cc1ccc([C@@H]2[C@@H](CO)N3CCCCN(C(=O)c4ccncc4)C[C@H]23)cc1,3.27
Cn1cnc(S(=O)(=O)N2CCCCN3[C@@H](CO)[C@H](c4ccc(-c5cccc(F)c5)cc4)[C@@H]3C2)c1,2.07
COc1ccccc1-c1ccc([C@@H]2[C@@H](CO)N3CCCCN(C(=O)c4cccnc4)C[C@@H]23)cc1,-1.78
O=C(C1CCC1)N1C[C@@H]2N[C@H](C1)C2c1ccc(/C=C/c2ccccc2)cc1 (stereo partly specified),-1.7
O=C(C1CCCCC1)N1CC(=O)N2[C@H](CO)[C@@H](c3ccc(Br)cc3)[C@@H]2C1,-0.484
O=C(C1CC1)N1CC(=O)N2[C@H](CO)[C@@H](c3ccc(C#CCc4ccccc4)cc3)[C@H]2C1,0.018
COc1cccc(-c2ccc(C3[C@H]4CNC[C@@H]3N4C(=O)Nc3ccc(C(F)(F)F)cc3)cc2)c1 (stereo partly specified),2.09
COc1cccc(CN2[C@@H]3CNC[C@H]2C3c2ccc(/C=C/c3ccccc3)cc2)c1 (stereo partly specified),-0.842
CO[C@@H]1CN(C)C(=O)c2ccc(NC(=O)NC(C)C)cc2OC[C@@H](C)N(Cc2ccc(-c3ccccn3)cc2)C[C@@H]1C,0.418
C[C@@H](O)C#Cc1ccc([C@@H]2[C@H]3CN(C(=O)c4ccc(F)cc4)CCCCN3[C@H]2CO)cc1,2.24
CCC(=O)N1CC(=O)N2[C@H](C1)[C@H](c1ccc(C#Cc3cccc(OC)c3)cc1)[C@@H]2CO,-9.23*
O=C(Nc1cc(F)ccc1F)N1CC(=O)N2[C@@H](CO)[C@@H](c3ccc(-c4cccnc4)cc3)[C@@H]2C1,1.87
O=S(=O)(c1ccccc1F)N1CCCCN2[C@H](C1)[C@H](c1ccc(-c3cccnc3)cc1)[C@@H]2CO,-0.54
Cc1ccc(-c2ccc([C@@H]3[C@H]4CN(C(=O)Nc5ccccc5)CCCCN4[C@H]3CO)cc2)cc1,0.844
O=C(Cc1ccccn1)N1CC(=O)N2[C@H](CO)[C@@H](c3ccc(C#CC4CC4)cc3)[C@@H]2C1,0.65
SMILES,IDE exosite FP
O=C(c1ccccc1F)N1CC(=O)N2[C@H](CO)[C@@H](c3ccc(C#Cc4ccccc4)cc3)[C@@H]2C1,0.932
COCC#Cc1ccc([C@H]2[C@@H](CO)N3CCCCN(Cc4ccncc4)C[C@H]23)cc1,3.79
COc1ccc(NC(=O)N2CC(=O)N3[C@H](C2)[C@@H](c2ccc(C4=CCCC4)cc2)[C@@H]3CO)cc1,1.41
COc1ccc2c3c(n(C)c2c1)[C@H](CO)N(Cc1ccccc1F)CC31CCN(C(=O)C2CCOCC2)CC1,-0.892
Cn1cnc(S(=O)(=O)N2CCCCN3[C@H](C2)[C@@H](c2ccc(-c4ccc(F)cc4)cc2)[C@@H]3CO)c1,0.912
Cc1ccccc1-c1ccc([C@H]2[C@@H](CO)N3CCCCN(Cc4cccnc4)C[C@H]23)cc1,-11.4*
O=C(C1CCC1)N1CC(=O)N2[C@@H](CO)[C@H](c3ccc(C#CCc4ccccc4)cc3)[C@@H]2C1,-0.22
COc1ccc(NC(=O)N(C)C[C@H]2OCCCC[C@H](C)Oc3ccc(NC(=O)c4ccncc4)cc3C(=O)N([C@@H](C)CO)C[C@H]2C)cc1,0.954
COc1cccc(C#Cc2ccc([C@H]3[C@@H](CO)N4C(=O)CN(C(=O)Cc5ccccc5)C[C@H]34)cc2)c1,-4.64*
Cc1cccc(-c2ccc(C3[C@@H]4CN(Cc5cccc(F)c5)C[C@H]3N4)cc2)c1 (stereo partly specified),-0.438
CCC(=O)N1CC(=O)N2[C@H](C1)[C@H](c1ccc(C#CC(C)C)cc1)[C@@H]2CO,1.63
CO[C@@H]1CN(C)C(=O)c2cc(NC(=O)c3ccc(F)cc3)ccc2OC[C@@H](C)N(C(=O)CC2CC2)C[C@@H]1C,0.368
CCNC[C@@H]1[C@@H](c2ccc(-c3ccc(F)cc3)cc2)[C@H](CO)N1S(C)(=O)=O,2.75
CN1C(=O)c2cc(NC(=O)Nc3ccccc3Cl)ccc2OC[C@@H]2O[C@H](CC(=O)NCCCN3CCOCC3)CC[C@H]21,-1.54
CN(C)CC(=O)N1C[C@@H]2N[C@H](C1)C2c1ccc(-c2ccccc2F)cc1 (stereo partly specified),0.85
O=C(NC1CCCC1)N1CCCCN2[C@@H](CO)[C@@H](c3ccc(-c4ccncc4)cc3)[C@@H]2C1,4.78
CO[C@@H]1CC[C@@H]2CCOc3ccc(C#N)cc3C(=O)N(C)C[C@@H](c3ccccc3)CC(=O)N(C)C[C@H]1O2,1.07
CO[C@H]1CN(C)C(=O)c2cccc(C#N)c2OCC[C@H]2CC[C@H](OC)[C@@H](CN(C)C(=O)[C@H]1C)O2,-0.77
O=C(C[C@@H]1C[C@H]2c3cc(NC(=O)CC4CC4)ccc3O[C@H]2[C@@H](CO)O1)NCC1CC1,-0.392
Cc1cccc(-c2ccc([C@H]3[C@H](CO)N4CCCCN(CCC(F)(F)F)C[C@@H]34)cc2)c1,-0.213
COc1ccc(NC(=O)N2[C@@H]3CNC[C@H]2C3c2ccc(-c3cccc(C(=O)N(C)C)c3)cc2)cc1 (stereo partly specified),0.852
C/C=C/c1ccccc1[C@H]1[C@H](C#N)N(c2nc(CC)cs2)[C@H]1CO,1.03
COc1cccc(C(=O)Nc2ccc3c(c2)C(=O)N(C)[C@H]2CC[C@H](CC(=O)NCc4ccc(F)cc4)O[C@H]2CO3)c1,-0.354
CC(C)CC#Cc1ccc([C@H]2[C@H](CO)N3C(=O)CN(C(=O)c4cccc(F)c4)C[C@@H]23)cc1,-0.253
CC(=O)N(C[C@H]1N[C@H](CO)[C@@H]1c1ccc(-c2cccc(F)c2)cc1)C1CCCC1,3.95
SMILES,IDE exosite FP
C/C=C/c1ccccc1[C@H]1[C@H](C#N)N(C(=O)c2cccnc2)[C@H]1CO,0.0351
O=C(c1cnccn1)N1CC(=O)N2[C@H](CO)[C@H](c3ccc(-c4ccc(F)cc4)cc3)[C@@H]2C1,3.5
OC[C@@H]1[C@@H](c2ccc(/C=C/c3ccccc3)cc2)[C@@H]2CN(Cc3cncnc3)CCCCN12,-7.89*
COc1ccccc1-c1ccc([C@@H]2[C@H](CO)N3CCCCN(S(=O)(=O)c4cn(C)cn4)C[C@@H]23)cc1,-12.7*
COc1cccc(-c2ccc([C@H]3[C@@H](CO)N4CCCCN(C(=O)NC(C)C)C[C@H]34)cc2)c1,-8.13*
COCC#Cc1ccc([C@H]2[C@H](CO)N3C(=O)CN(C(=O)C4CC4)C[C@@H]23)cc1,0.526
O=C(Nc1cccc(F)c1)N1CC(=O)N2[C@H](C1)[C@@H](c1ccc(-c3ccccc3)cc1)[C@@H]2CO,-1.61
Cc1ccccc1-c1ccc([C@H]2[C@H](CO)N3C(=O)CN(C(=O)Cc4ccccn4)C[C@@H]23)cc1,-13.9*
